Assay results from PubChem BioAssay AID1466 (National Center for Advancing Translational Sciences (NCATS), 2008).
Among all 200,000 compounds or so, about 10 (0.005%) were called active. Roughly 8% stayed inconclusive and do not appear here. The call rests on the fitted dose curve; in most records, active means well fitted inhibition curve with a large enough effect; inconclusive means small, poorly fitted or top-dose-only effect, or effect the other way, or another doubt; inactive means no such curve, though single readings can be large or run the other way. The list is a sample of the results.

The compounds below were run against Lysosomal alpha-glucosidase (Homo sapiens) (UniProt P10253) (assay: qHTS Assay for Inhibitors of Human alpha-Glucosidase as a Potential Chaperone Treatment of Pompe Disease). Conditions: purified human GAA, 4-MU-alpha-glucoside fluorescence; series mostly up to 76.9 µM.
Excerpt: NIH Chemical Genomics Center [NCGC] NIH Molecular Libraries Probe Production centers Network [MLPCN] MLPCN Grant: 1R03MH084841-01 Assay Submitter (PI): Wei Zheng NCGC Assay Overview: Alpha-glucosidase is responsible for hydrolysis of terminal, non-reducing 1,4-linked alpha-D-glucose residues with release of alpha-D-glucose. It is a lysosomal hydrolase that is required for the degradation of a small percentage (1-3%) of cellular glycogen in human. Deficiency of this enzyme results in glycogen-storage disease type II (GSDII), also referred to as Pompe disease, an autosomal recessive disorder. Structurally normal glycogen is accumulated in lysosomes and cytoplasm in affected patients, primarily in muscle tissues. Excessive glycogen storage within lysosomes may interrupt normal functioning of other organelles and leads to cellular injury. In turn, this leads to enlargement and dysfunction of the entire organ involved (eg, cardiomyopathy and muscle weakness). It has reported that the improper folding and trafficking of alpha-glucosidase resulting from the genetic mutations may account for a significant number of Pompe patients. […] We optimized this alpha-glucosidase assay in 1536-well plate format for identifying the novel small molecule inhibitors with the structures other than the sugar analogs in order to develop the new pharmacological chaperones.
NCGC Assay Protocol Summary: This is a fluorogenic enzyme assay with 4-methylumbelliferyl-alpha-D-[…] as the substrate and human alpha-glucosidase as the enzyme preparation. Upon the hydrolysis of this fluorogenic substrate, the resulting product, 1. 4-methyllumbelliferone, can be excited at 365 nm and emits at 440 nm which can be detected by a standard fluorescence plate reader. Data were normalized to the controls for basal activity (without enzyme) and 100% activity (with enzyme). In the AC50 values were determined from concentration-response data modeled with the standard Hill equation. Assay buffer: 50 mM citric acid (titrated with potassium phosphate to pH 5.0), 0.005% Tween-20, pH 5.0. (pH 5.0 is an optimal condition for this enzyme assay) 1536-well assay protocol for the human alpha-glucosidase: (1) Add 2 ul/well of enzyme (4 nM final) (2) Add 23 nL compounds in DMSO solution. The final titration was 0.7 nM to 77 uM. (3) Add 1 ul of substrate (400 uM final) (4) Incubate at room temperature for 20 min. (5) Add 2 ul stop solution (1M NaOH and 1M Glycine mixture, pH 10) (6) Detect the assay plate in a ViewLux plate reader (PerkinElmer) with Ex=365 nm and Em=440nm. Keywords: Alpha-glucosidase, Pompe Disease, pharmacological chaperone, chaperone therapy, high throughput screening, alpha-glucosidase inhibitor, MLSMR, MLSCN, NIH Roadmap, qHTS and NCGC
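Further: plate controls were uninhibited enzyme wells for no effect and no-enzyme background for full effect.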

Activity change, negative = inhibition, inactive:
CN1CCc2nc(SC(C(=O)O)c3ccccc3)c(C#N)c(-c3cccs3)c2C1 (stereo not drawn)
COc1ccccc1NC(=S)N1CCN(C(c2ccccc2)c2ccccc2)CC1
S=C(NNC(=S)NC1CC2CCC1C2)NC1CC2C=CC1C2 (stereo not drawn)
COc1ccccc1NC(=S)N1CCC(NC(=O)C23CC4CC(CC(C4)C2)C3)CC1
COc1ccc2[nH]c(C(=O)Nc3ccccc3Cl)cc2c1
COc1ccc(Br)c2c1C(=O)CC2
c1ccc(-n2nnnc2-c2cccnc2)cc1
CCCSc1ncccc1C(=O)O
Cn1c(SCC(=O)c2ccc(F)cc2)nnc1-c1ccccn1
COc1ccc(Cl)cc1NC(=O)C(C)N1CCc2ccccc21 (stereo not drawn)
CSc1ccc(CNCCN2CCOCC2)cc1
Cc1ccccc1NC(=O)Nc1ccccc1N1CCCCC1
Clc1ccc(CSc2nnc3c(n2)[nH]c2ccccc23)cc1
O=C(COc1ccc(S(=O)(=O)N2CCCCC2)cc1)NCc1ccccn1
O=C(NNS(=O)(=O)c1ccccc1C(F)(F)F)c1cc2ncc(C(F)(F)F)cc2s1
CCOC(=O)C1CCN(C(=O)C2(NC(=O)Nc3cccc(F)c3)CCCCC2)CC1
Cc1ccccc1-c1nc(C#N)c(NCc2ccco2)o1
Cc1cccc(C(=O)N2CCC(c3nc4ccccc4s3)CC2)c1
COc1ccc(CN2CCN(Cc3cn(C)nc3-c3ccccc3)CC2CCO)c(C)c1C (stereo not drawn)
Cc1noc(C)c1/C=N/Nc1ccc2ccccc2n1
COc1cc(CNCCN(C)C)ccc1OCc1c(F)cccc1Cl
Cc1ccc(C(=O)NC(=S)Nc2ccc(N3CCOCC3)cc2)cc1
O=C(CN1CCN(C/C=C/c2ccccc2)CC1)Nc1ccc(F)cc1F
COC(=O)c1cn(C(=O)c2ccc(Cl)cc2)c2ccccc12
O=C1/C(=C/c2cccs2)CCC1C1CCCC1 (stereo not drawn)
O=C(CCl)N(Cc1cccc([N+](=O)[O-])c1)c1cccc(Cl)c1
Cc1cc(OC(=O)c2ccccc2)c([N+](=O)[O-])c(=O)[nH]1
CC(O)CNCCOc1cccc(Oc2ccccc2)c1 (stereo not drawn)
O=C(CSc1ncn[nH]1)Nc1nc(-c2cccc([N+](=O)[O-])c2)cs1
Nc1ccc(C(=O)OCC(=O)NC2CCS(=O)(=O)C2)cc1[N+](=O)[O-] (stereo not drawn)
COc1cccc(OCCCN2CCCCCC2)c1
Cc1ccc(Cl)cc1NC(=O)COC(=O)CC(C)(C)C
CCC1(C)Cc2c(sc3nc(SC)[nH]c(=O)c23)CO1 (stereo not drawn) 0.866% [at 15.4 µM]
CC1CCN(S(=O)(=O)c2ccc3ncn(CC(=O)N(C)C4CCCCC4)c(=O)c3c2)CC1
Cc1nn(-c2ccccc2)c(=O)c2noc(C)c12 -3.66% [at 15.4 µM]
Cc1ccc(NNC(=O)c2c(F)cccc2Cl)cc1Cl 1.45% [at 15.4 µM]
Cc1c(C(=O)N(Cc2ccccc2)Cc2cccnc2)cnn1-c1ccc(F)cc1
CCOC(=O)C(=CNNc1ccsc1C(=O)OC)C(=O)OCC
Cc1ccc(-c2csc(-c3cc(C)on3)n2)cc1
CC(=O)Nc1ccc(S(=O)(=O)Nc2nccc(/C=C/c3ccccc3F)n2)cc1
CCN1CCN(C(C(=O)NC2CCCC2)c2cc3c(cc2[N+](=O)[O-])OCO3)CC1 (stereo not drawn)
Cc1ccc(C2CCN(C(=S)Nc3cccc(Cl)c3)C2)cc1 (stereo not drawn)
COc1cccc(-c2ccc(SCC(=O)N3CCN(c4ccccc4)CC3)nn2)c1
COc1ccccc1-c1c(C#N)c(N)nc2c1CCC2 6.93% [at 15.4 µM]
Cc1noc(C)c1-c1nc(CSc2ccc(Cl)cc2)no1
C/C(=N/NC(=O)c1ccn(C)n1)c1ccncc1
O=C(COC(=O)c1ccccn1)Nc1cccc2ccccc12
CC(C)CCN1CCN(Cc2ccc(C(F)(F)F)cc2)CC1CCO (stereo not drawn)
O=C(NC(Cc1c[nH]c2ccccc12)C(=O)O)/C(=C/c1ccco1)NC(=O)c1ccccc1 (stereo not drawn)
COc1ccccc1-n1c(=S)[nH]c2c(sc(=S)n2-c2ccc(C)cc2C)c1=O
COc1ccc(C)cc1NC(=O)NCc1ccccn1
Cn1c(CC2Sc3ccccc3NC2=O)nnc1SCC(=O)c1ccc(Cl)cc1 (stereo not drawn)
N#Cc1ccc(Oc2ccc(C(F)(F)F)cc2NC(=O)c2ccc(F)cc2)cc1
O=C(CSc1ccc([N+](=O)[O-])cn1)Nc1ccc(N2CCOCC2)c(Cl)c1
C/C(=N/O)c1ccc(N2C(=O)C3C4C=CC(C3C2=O)C2C3C(=O)N(c5ccc(/C(C)=N/O)cc5)C(=O)C3C42)cc1 (stereo not drawn)
CC(=O)c1ccc(N=C2SCCCN2C(=O)C2CCCCC2)cc1
O=C(NNC(=S)NC(=O)c1cn(-c2ccccc2)nc1-c1ccccc1)c1ccncc1
COc1ccc(C)cc1NC(=S)Nc1ccccc1SC
Cc1ccc(S(=O)(=O)NC(=O)N2CCCN(Cc3ccc(F)cc3)CC2)cc1
Cc1ccc(/C=N/NC(=O)CN2CCN(Cc3ccccc3)CC2)s1 -2.78% [at 15.4 µM]
CCS(=O)(=O)c1ccc(O)c(NC(=O)COc2ccc(Cl)cc2)c1
CCc1nc2ccccc2c(C(=O)NCc2ccc(OC)cc2)c1C
CCc1ccc(CN(C)C(=O)CCc2nnc(-c3ccc(-c4ccccc4)cc3)o2)nc1
CN(C)c1ccc(C=NCCc2ccc(S(N)(=O)=O)cc2)cc1
COc1ccc(CN2CCC(c3nc4ccc(Cl)cc4[nH]3)CC2)cc1
Cc1ccccc1CSc1nnc(-c2ccccc2)c(=O)[nH]1
CCC(=O)OCCNc1nc(-c2ccccc2)nc2ccccc12
NNC(=O)c1cnn(-c2ccccc2)c1C(F)(F)F
Cc1ccc(CN(Cc2cccnc2)C(=S)Nc2cccc(Cl)c2C)cc1
CCOc1cc2c(Cl)ncnc2c(OCC)c1OCC
CC12C(=O)N(c3ccccc3)C(=O)C1C(c1ccccc1)N1CCCN12 (stereo not drawn) -7.1% [at 15.4 µM]
CSc1nc(C)nc(C2CC2)c1C#N
COc1ccc(C)cc1NC(=O)CSc1nnc(CC(=O)Nc2ccccc2F)n1C
C=CCc1ccc(OCC(O)CN2CCN(Cc3ccccc3)CC2)c(OC)c1 (stereo not drawn)
O=C(c1ccc(-c2ccccc2)cc1)C1CCCN(C(=O)c2cncs2)C1 (stereo not drawn)
Cc1c(CCC(=O)O)c(=O)oc2cc3occ(-c4ccccc4)c3cc12 4.78% [at 15.4 µM]
Cc1n[nH]c(=O)n1-c1ccc(C(C)C)cc1
O=C(COC(=O)c1ccncc1)c1ccccc1
O=C(Nc1ccc(S(=O)(=O)Nc2nccs2)cc1)c1cc(=O)[nH]c2ccccc12 -5.51% [at 15.4 µM]
COC(=O)c1ccc(CN2CCN(CCCc3ccccc3)C(CCO)C2)cc1 (stereo not drawn)
Cc1cc(CO)nn1-c1ccc([N+](=O)[O-])cc1
Cc1ccc2cc(CN(c3ccc(C)c(C)c3)S(C)(=O)=O)c(=O)[nH]c2c1
O=C(Cc1ccccc1)N1CCN(S(=O)(=O)c2ccc([N+](=O)[O-])cc2)CC1
CC(=O)c1c(-c2ccccc2)c2ccccc2[nH]c1=O
c1ccc(-c2cc(N3CCCCC3)c3ccccc3n2)cc1
FC(F)(F)c1ccnc(Oc2ccc(C3=NCCS3)cc2)c1
O=C(O)CC1=C(Nc2ccccc2)C(=O)N(c2ccccc2)C1c1ccc(Cl)cc1 (stereo not drawn)
CC1CCCN(CC(O)COc2ccc3c(c2)OCO3)C1 (stereo not drawn)
COc1ccc(/C=C/CN2CCN(Cc3ccc(C)cc3)C(CCO)C2)cc1 (stereo not drawn)
COc1cc(C)c(Cl)cc1S(=O)(=O)n1ccnc1
CCOC(=O)C1(CC2CCCCO2)CCN(Cc2nc(-c3cccs3)oc2C)CC1 (stereo not drawn)
O=C(c1ccc(OC2CCN(Cc3ccccn3)CC2)cc1)N1CCCCCC1
c1ccc(Cc2cc[n+](Cc3ccccc3)cc2)cc1
Cc1nc(N)[nH]c(=O)c1Oc1cccc(C(F)(F)F)c1
CC(C)Oc1ccc(CCc2nnc(SCC(=O)O)n2-c2ccccc2)cc1
O=C(NC1C2CC3CC(C2)CC1C3)c1ccc(N2CCNCC2)c([N+](=O)[O-])c1 (stereo not drawn) -3.61% [at 15.4 µM]
CCN(CC)P(=O)(Nc1ccc(SC(F)F)cc1)c1ccc(N(C)C)cc1NC(=O)c1ccco1 (stereo not drawn)
C=C(C)COc1ccc(-c2nc(N)ncc2-c2ccccc2OC)c(O)c1
CCN(CCn1cccn1)Cc1nc(-c2ccc(C(=O)OC)cc2)no1
O=C1Oc2ccccc2C(=O)/C1=C/c1ccccc1O
Cc1ccc(S(=O)(=O)N2CCOCC2)cc1C(=O)OC1CCCCC1=O (stereo not drawn)
N#CC1=C(N)Oc2c(ccc3cccnc23)C1c1ccncc1 (stereo not drawn) -8.01% [at 15.4 µM]
COC(=O)c1sccc1NN1C(=O)c2ccccc2C1=O
CCc1ccc(-n2c(SCc3cc(=O)n4cc(Br)ccc4n3)nc3[nH]ncc3c2=O)cc1
O=C(c1ccc(F)cc1)n1c(=S)nc2ccccn21
COc1ccc(CN2CCCC(C(=O)c3ccc(Cl)cc3)C2)cc1Cn1cncn1 (stereo not drawn)
CS(=O)(=O)c1ccc2nnn(OCC(=O)Nc3cccc(C#N)c3)c2c1
CCOC(=O)c1ccc(NNC(C)=O)c([N+](=O)[O-])c1
